According to article PMC11006913:
Substitutions are numbered along the chain they refer to.

Legend:
Assay in all cases: PBM; 200 nM protein, PBS
Conditions in all cases: dsDNA, one strand shown
CRX [1] = molecular target: CRX (Homo sapiens, UniProt O43186 26-111)
CRX [2] = molecular target: CRX (Homo sapiens, UniProt O43186 26-111, E42D)
CRX [3] = molecular target: CRX (Homo sapiens, UniProt O43186 26-111, R41L)
NKX2-4 [4] = molecular target: T1, NKX2-4 (Homo sapiens, UniProt Q9H2Z4 175-261, P217L)
T1 sequence: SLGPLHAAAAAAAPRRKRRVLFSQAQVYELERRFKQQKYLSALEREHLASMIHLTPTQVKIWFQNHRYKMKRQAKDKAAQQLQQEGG

NKX2-4 [5] = molecular target: T2, NKX2-4 (Homo sapiens, UniProt Q9H2Z4 175-261, T231S)
T2 sequence: T1 sequence with L43P, T57S

NKX2-4 [6] = molecular target: T3, NKX2-4 (Homo sapiens, UniProt Q9H2Z4 175-261)
T3 sequence: T1 sequence with L43P

NKX2-4 [7] = molecular target: T4, NKX2-4 (Homo sapiens, UniProt Q9H2Z4 175-261, R246Q)
T4 sequence: T1 sequence with L43P, R72Q

NKX2-6 [8] = molecular target: T5, NKX2-6 (Homo sapiens, UniProt A6NCS4 118-204, R150C)
T5 sequence: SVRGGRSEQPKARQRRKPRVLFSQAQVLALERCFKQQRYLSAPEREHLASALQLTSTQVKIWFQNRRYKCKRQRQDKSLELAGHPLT

HOXA2 [9] = molecular target: HOXA2 (Homo sapiens, UniProt O43364 129-215, R185T)
HOXA2 (Homo sapiens, UniProt O43364 129-215, R185T), sequence (O43364 129-215 R185T): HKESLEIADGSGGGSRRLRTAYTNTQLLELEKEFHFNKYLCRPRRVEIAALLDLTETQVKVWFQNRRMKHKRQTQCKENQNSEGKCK

HOXA2 [10] = molecular target: HOXA2 (Homo sapiens, UniProt O43364 129-215, R185K)
HOXA2 (Homo sapiens, UniProt O43364 129-215, R185K), sequence (O43364 129-215 R185K): as the sequence (O43364 129-215 R185T) above, with T57K counted along it

VAX1 [11] = molecular target: VAX1 (Homo sapiens, UniProt Q5SQQ9 86-172)
VAX1 (Homo sapiens, UniProt Q5SQQ9 86-172), sequence (Q5SQQ9 86-172): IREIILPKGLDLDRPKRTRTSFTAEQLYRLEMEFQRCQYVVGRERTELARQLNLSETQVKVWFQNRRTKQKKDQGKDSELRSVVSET

VAX1 [12] = molecular target: VAX1 (Homo sapiens, UniProt Q5SQQ9 86-172, T142I)
VAX1 (Homo sapiens, UniProt Q5SQQ9 86-172, T142I), sequence (Q5SQQ9 86-172 T142I): as the sequence (Q5SQQ9 86-172) above, with T57I counted along it

HOXA2 [13] = molecular target: HOXA2 (Homo sapiens, UniProt O43364 129-215, Y150S)
HOXA2 (Homo sapiens, UniProt O43364 129-215, Y150S), sequence (O43364 129-215 Y150S): as the sequence (O43364 129-215 R185T) above, with Y22S, T57R counted along it

HOXA2 [14] = molecular target: HOXA2 (Homo sapiens, UniProt O43364 129-215)
HOXA2 (Homo sapiens, UniProt O43364 129-215), sequence (O43364 129-215): as the sequence (O43364 129-215 R185T) above, with T57R counted along it

VAX1 [15] = molecular target: VAX1 (Homo sapiens, UniProt Q5SQQ9 86-172, K157R)
VAX1 (Homo sapiens, UniProt Q5SQQ9 86-172, K157R), sequence (Q5SQQ9 86-172 K157R): as the sequence (Q5SQQ9 86-172) above, with K72R counted along it

HOXB6 [16] = molecular target: HOXB6 (Homo sapiens, UniProt P17509 132-218, K202E)
HOXB6 (Homo sapiens, UniProt P17509 132-218, K202E), sequence (P17509 132-218 K202E): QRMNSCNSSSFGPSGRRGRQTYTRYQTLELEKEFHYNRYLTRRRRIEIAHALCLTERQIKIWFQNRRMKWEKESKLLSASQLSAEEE

HOXB6 [17] = molecular target: HOXB6 (Homo sapiens, UniProt P17509 132-218)
HOXB6 (Homo sapiens, UniProt P17509 132-218), sequence (P17509 132-218): as the sequence (P17509 132-218 K202E) above, with E71K counted along it

NKX2-6 [18] = molecular target: T6, NKX2-6 (Homo sapiens, UniProt A6NCS4 118-204)
T6 sequence: T5 sequence with C33R

NKX2-6 [19] = molecular target: T7, NKX2-6 (Homo sapiens, UniProt A6NCS4 118-204, F151L)
T7 sequence: T5 sequence with C33R, F34L

HOXC9 [20] = molecular target: HOXC9 (Homo sapiens, UniProt P31274 178-260, K195R)
HOXC9 (Homo sapiens, UniProt P31274 178-260, K195R), sequence (P31274 178-260 K195R): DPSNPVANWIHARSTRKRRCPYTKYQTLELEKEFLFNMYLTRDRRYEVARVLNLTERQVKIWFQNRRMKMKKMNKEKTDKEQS

HOXC9 [21] = molecular target: HOXC9 (Homo sapiens, UniProt P31274 178-260)
HOXC9 (Homo sapiens, UniProt P31274 178-260), sequence (P31274 178-260): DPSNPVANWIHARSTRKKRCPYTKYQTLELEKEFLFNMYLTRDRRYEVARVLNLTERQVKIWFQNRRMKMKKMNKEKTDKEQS

PITX2 = PITX2 (Homo sapiens, UniProt Q99697 72-157)
HOXC9 [22] = molecular target: HOXC9 (Homo sapiens, UniProt P31274 178-260, R193K)
HOXC9 (Homo sapiens, UniProt P31274 178-260, R193K), sequence (P31274 178-260 R193K): as the sequence (P31274 178-260) above, with R16K counted along it

HOXC9 [23] = molecular target: HOXC9 (Homo sapiens, UniProt P31274 178-260, R222W)
HOXC9 (Homo sapiens, UniProt P31274 178-260, R222W), sequence (P31274 178-260 R222W): as the sequence (P31274 178-260) above, with R45W counted along it

ALX4 [24] = molecular target: ALX4 (Homo sapiens, UniProt Q9H161 200-286)
ALX4 (Homo sapiens, UniProt Q9H161 200-286), sequence (Q9H161 200-286): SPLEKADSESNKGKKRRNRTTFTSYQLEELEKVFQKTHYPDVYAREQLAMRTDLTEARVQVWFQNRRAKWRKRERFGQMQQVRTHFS

ALX4 [25] = molecular target: ALX4 (Homo sapiens, UniProt Q9H161 200-286, Q225E)
ALX4 (Homo sapiens, UniProt Q9H161 200-286, Q225E), sequence (Q9H161 200-286 Q225E): as the sequence (Q9H161 200-286) above, with Q26E counted along it

CRX (Homo sapiens, UniProt O43186 26-111), sequence (O43186 26-111): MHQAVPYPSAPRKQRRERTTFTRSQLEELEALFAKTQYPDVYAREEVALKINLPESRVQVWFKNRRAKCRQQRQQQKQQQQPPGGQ
CRX (Homo sapiens, UniProt O43186 26-111, E42D), sequence (O43186 26-111 E42D): as the sequence (O43186 26-111) above, with E17D counted along it
CRX (Homo sapiens, UniProt O43186 26-111, R41L), sequence (O43186 26-111 R41L): as the sequence (O43186 26-111) above, with R16L counted along it

GGTTGCCA
binding signal (CRX [1]): 8.28 upbm affinity estimate (log intensity, higher = more binding, comparable within an allelic series)
binding signal (CRX [2]): 8.39 upbm affinity estimate (log intensity, higher = more binding, comparable within an allelic series)
binding signal (CRX [3]): 8.41 upbm affinity estimate (log intensity, higher = more binding, comparable within an allelic series)

CGCCCCTC
binding signal (CRX [1]): 8.34 upbm affinity estimate (log intensity, higher = more binding, comparable within an allelic series)
binding signal (CRX [2]): 8.45 upbm affinity estimate (log intensity, higher = more binding, comparable within an allelic series)
binding signal (CRX [3]): 8.42 upbm affinity estimate (log intensity, higher = more binding, comparable within an allelic series)

ACCGCAAC
binding signal (NKX2-4 [4]): 9.55 upbm affinity estimate (log intensity, higher = more binding, comparable within an allelic series)
binding signal (NKX2-4 [5]): 9.45 upbm affinity estimate (log intensity, higher = more binding, comparable within an allelic series)
binding signal (NKX2-4 [6]): 9.49 upbm affinity estimate (log intensity, higher = more binding, comparable within an allelic series)
binding signal (NKX2-4 [7]): 9.62 upbm affinity estimate (log intensity, higher = more binding, comparable within an allelic series)

ACCTGGGC
binding signal (NKX2-4 [4]): 9.66 upbm affinity estimate (log intensity, higher = more binding, comparable within an allelic series)
binding signal (NKX2-4 [5]): 9.68 upbm affinity estimate (log intensity, higher = more binding, comparable within an allelic series)
binding signal (NKX2-4 [6]): 9.7 upbm affinity estimate (log intensity, higher = more binding, comparable within an allelic series)
binding signal (NKX2-4 [7]): 9.78 upbm affinity estimate (log intensity, higher = more binding, comparable within an allelic series)

ACTCAAGT
binding signal (NKX2-4 [4]): 12.4 upbm affinity estimate (log intensity, higher = more binding, comparable within an allelic series)
binding signal (NKX2-4 [5]): 12.9 upbm affinity estimate (log intensity, higher = more binding, comparable within an allelic series)
binding signal (NKX2-4 [6]): 12.3 upbm affinity estimate (log intensity, higher = more binding, comparable within an allelic series)
binding signal (NKX2-6 [8]): 11.4 upbm affinity estimate (log intensity, higher = more binding, comparable within an allelic series)
binding signal (NKX2-4 [7]): 12.9 upbm affinity estimate (log intensity, higher = more binding, comparable within an allelic series)

CAAGTGCA
binding signal (NKX2-4 [4]): 12.1 upbm affinity estimate (log intensity, higher = more binding, comparable within an allelic series)
binding signal (NKX2-4 [5]): 12.5 upbm affinity estimate (log intensity, higher = more binding, comparable within an allelic series)
binding signal (NKX2-4 [6]): 12 upbm affinity estimate (log intensity, higher = more binding, comparable within an allelic series)
binding signal (NKX2-6 [8]): 11.4 upbm affinity estimate (log intensity, higher = more binding, comparable within an allelic series)
binding signal (NKX2-4 [7]): 12.7 upbm affinity estimate (log intensity, higher = more binding, comparable within an allelic series)

GCCACGCC
binding signal (NKX2-4 [4]): 9.91 upbm affinity estimate (log intensity, higher = more binding, comparable within an allelic series)
binding signal (NKX2-4 [5]): 9.93 upbm affinity estimate (log intensity, higher = more binding, comparable within an allelic series)
binding signal (NKX2-4 [6]): 9.88 upbm affinity estimate (log intensity, higher = more binding, comparable within an allelic series)
binding signal (HOXA2 [9]): 7.26 upbm affinity estimate (log intensity, higher = more binding, comparable within an allelic series)
binding signal (HOXA2 [10]): 10.2 upbm affinity estimate (log intensity, higher = more binding, comparable within an allelic series)
binding signal (NKX2-4 [7]): 9.85 upbm affinity estimate (log intensity, higher = more binding, comparable within an allelic series)
binding signal (VAX1 [11]): 7.13 upbm affinity estimate (log intensity, higher = more binding, comparable within an allelic series)
binding signal (VAX1 [12]): 7.33 upbm affinity estimate (log intensity, higher = more binding, comparable within an allelic series)
binding signal (HOXA2 [13]): 10.4 upbm affinity estimate (log intensity, higher = more binding, comparable within an allelic series)
binding signal (HOXA2 [14]): 7.17 upbm affinity estimate (log intensity, higher = more binding, comparable within an allelic series)
binding signal (VAX1 [15]): 7.18 upbm affinity estimate (log intensity, higher = more binding, comparable within an allelic series)

CCAGGCTC
binding signal (NKX2-4 [4]): 9.76 upbm affinity estimate (log intensity, higher = more binding, comparable within an allelic series)
binding signal (NKX2-4 [5]): 9.75 upbm affinity estimate (log intensity, higher = more binding, comparable within an allelic series)
binding signal (NKX2-4 [6]): 9.7 upbm affinity estimate (log intensity, higher = more binding, comparable within an allelic series)
binding signal (HOXB6 [16]): 9.08 upbm affinity estimate (log intensity, higher = more binding, comparable within an allelic series)
binding signal (NKX2-4 [7]): 9.86 upbm affinity estimate (log intensity, higher = more binding, comparable within an allelic series)
binding signal (HOXB6 [17]): 9.18 upbm affinity estimate (log intensity, higher = more binding, comparable within an allelic series)

AGAAGCCG
binding signal (NKX2-4 [4]): 9.64 upbm affinity estimate (log intensity, higher = more binding, comparable within an allelic series)
binding signal (NKX2-4 [5]): 9.7 upbm affinity estimate (log intensity, higher = more binding, comparable within an allelic series)
binding signal (NKX2-4 [6]): 9.69 upbm affinity estimate (log intensity, higher = more binding, comparable within an allelic series)
binding signal (NKX2-6 [18]): 9.29 upbm affinity estimate (log intensity, higher = more binding, comparable within an allelic series)
binding signal (NKX2-4 [7]): 9.62 upbm affinity estimate (log intensity, higher = more binding, comparable within an allelic series)
binding signal (NKX2-6 [19]): 9.27 upbm affinity estimate (log intensity, higher = more binding, comparable within an allelic series)

AAAGGCGG
binding signal (NKX2-4 [4]): 9.6 upbm affinity estimate (log intensity, higher = more binding, comparable within an allelic series)
binding signal (NKX2-4 [5]): 9.51 upbm affinity estimate (log intensity, higher = more binding, comparable within an allelic series)
binding signal (NKX2-4 [6]): 9.55 upbm affinity estimate (log intensity, higher = more binding, comparable within an allelic series)
binding signal (NKX2-6 [8]): 9.54 upbm affinity estimate (log intensity, higher = more binding, comparable within an allelic series)
binding signal (NKX2-4 [7]): 9.58 upbm affinity estimate (log intensity, higher = more binding, comparable within an allelic series)

CGCGCCCG
binding signal (NKX2-4 [4]): 9.29 upbm affinity estimate (log intensity, higher = more binding, comparable within an allelic series)
binding signal (HOXC9 [20]): 9.51 upbm affinity estimate (log intensity, higher = more binding, comparable within an allelic series)
binding signal (NKX2-4 [5]): 9.29 upbm affinity estimate (log intensity, higher = more binding, comparable within an allelic series)
binding signal (NKX2-4 [6]): 9.39 upbm affinity estimate (log intensity, higher = more binding, comparable within an allelic series)
binding signal (HOXC9 [21]): 9.64 upbm affinity estimate (log intensity, higher = more binding, comparable within an allelic series)
binding signal (PITX2): 7.51 upbm affinity estimate (log intensity, higher = more binding, comparable within an allelic series)
binding signal (HOXC9 [22]): 9.54 upbm affinity estimate (log intensity, higher = more binding, comparable within an allelic series)
binding signal (NKX2-4 [7]): 9.3 upbm affinity estimate (log intensity, higher = more binding, comparable within an allelic series)
binding signal (HOXC9 [23]): 9.66 upbm affinity estimate (log intensity, higher = more binding, comparable within an allelic series)

AGATGCCG
binding signal (NKX2-4 [4]): 9.76 upbm affinity estimate (log intensity, higher = more binding, comparable within an allelic series)
binding signal (NKX2-4 [5]): 9.8 upbm affinity estimate (log intensity, higher = more binding, comparable within an allelic series)
binding signal (ALX4 [24]): 8.1 upbm affinity estimate (log intensity, higher = more binding, comparable within an allelic series)
binding signal (NKX2-4 [6]): 9.82 upbm affinity estimate (log intensity, higher = more binding, comparable within an allelic series)
binding signal (ALX4 [25]): 8.32 upbm affinity estimate (log intensity, higher = more binding, comparable within an allelic series)
binding signal (NKX2-4 [7]): 9.91 upbm affinity estimate (log intensity, higher = more binding, comparable within an allelic series)
